For one assay, the system named is FXR:RXRa (NR concentration 270 nM, RXRa partner concentration 90 nM). The assay can be described thus: PBM binding z-score (relative to random genomic background probes); higher = stronger binding; sequences stand for … in GC…GCGATTGACAGCGTAGAATGAAGG
The essentials: (§1)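 Each nuclear receptor dimer, without ligand, was incubated for 1 h on custom Agilent 4×180K protein-binding microarrays. Binding was detected with antibodies against each partner (one per run), and scanned fluorescence was regression-normalized. The binding z-scores are referenced to random human genomic background probes.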
The sequence CGAACTAGGTAACCAGGACAGTGAAGAGGTTGGA gave a PBM binding z-score of -0.0198.
Still for that read-out and setting: to CGAACTAGGTCAAAGGACAGTTAAAGGCGACGTA belongs 4.01; to CGAACTAGGTCAAAGGACAGTGCAAGGCGACGTA, 4.07; to CGAACTAGGTTACCAGGACAGTGAAGAGGTTGGA, -0.174.
Still for that read-out and setting: under CGAACTAGGTCACCAGGAGAGTGAAGAGGTTGGA stands 3.86.
Same read-out and setting: under ATATGTAGGTTAGGGTCATCCAGAAAGTAGGGAA stands 5.11.
In turn, CGAACTAGGTCACCCGGACAGTGAAGAGGTTGGA had a PBM binding z-score of 3.91.
The same measure, in the same setting: under ATATGTAGGTTTGGGTCATTCAGAAAGTAGGGAA stands 1.74; under CGAACTAGGTCAAAGGACAGGGAAAGGCGACGTA, 4.04; under CGAACTAGGTCACAGGACAGTGAAAGGCGACGTA, 4.05.
Still for that read-out and setting: to CGAAATAGGTCACCAGGACAGTGAAGAGGTTGGA belongs 5.67; to CGAACTAGGTCGAAGGACAGTGAAAGGCGACGTA, -0.0707.
The same measure, in the same setting: under CGAACTAGTTCAAAGGACAGTGAAAGGCGACGTA stands -0.112.
ATATGTAGGTTATGGTCATTCAGAAAGTAGGGAA returned a PBM binding z-score of 1.06.
The same measure, in the same setting: under CGAACTAGGTTAAAGGACAGTGAAAGGCGACGTA stands -0.0523.
The same measure, in the same setting: to CGAACTAGGTCAAAGGACAGAGAAAGGCGACGTA belongs 4.22; to CGAACTAGGTCACCAGGACAGTGATGAGGTTGGA, 3.92.
As to ATATGTAGGTTAGGGTCATGCAGAAAGTAGGGAA, the PBM binding z-score came out at 4.77.
The same measure, in the same setting: to CGAACTAGGTCAAAGGACAGTGACAGGCGACGTA belongs 4.22; to CGTACTAGGTCAAAGGACAGTGAAAGGCGACGTA, 3.86.
Still for that read-out and setting: under ATACGTAGGTTAGGGTCATTCAGAAAGTAGGGAA stands 4.93.
Still for that read-out and setting: to ATATGTAGGTTAGGGTCATTAAGAAAGTAGGGAA belongs 4.6; to CGAACTAGGTGACCAGGACAGTGAAGAGGTTGGA, -0.0348; to CGAACTAGGTCATAGGACAGTGAAAGGCGACGTA, 3.51.
CGAGCTAGGTCAAAGGACAGTGAAAGGCGACGTA returned a PBM binding z-score of 4.09.
Still for that read-out and setting: under ATATGTAGGTGAGGGTCATTCAGAAAGTAGGGAA stands 3.06; under ATAGGTAGGTTAGGGTCATTCAGAAAGTAGGGAA, 5.28; under AGATGTAGGTTAGGGTCATTCAGAAAGTAGGGAA, 5.03.
AAATGTAGGTTAGGGTCATTCAGAAAGTAGGGAA came in with a PBM binding z-score of 5.35.
Same read-out and setting: to CGAACTAGGTCAAAGGAAAGTGAAAGGCGACGTA belongs 3.12; to CGAACTAGGTCACCAGGACATTGAAGAGGTTGGA, 4.15.
Still for that read-out and setting: to CGAACTAGGTCAAAGGACAGTCAAAGGCGACGTA belongs 4.15.
Sequence CGAAATAGGTCAAAGGACAGTGAAAGGCGACGTA had a PBM binding z-score of 6.11.
Same read-out and setting: under ATATGAAGGTTAGGGTCATTCAGAAAGTAGGGAA stands 5.27.
In turn, ATATGTGGGTTAGGGTCATTCAGAAAGTAGGGAA yielded a PBM binding z-score of 5.21.
On the same count and under the same terms, to CGAACTAGGTCAAAGGACAGTAAAAGGCGACGTA belongs 4.06; to ATATGTAGGTTAGGGGCATTCAGAAAGTAGGGAA, 1.64.
On the same count and under the same terms, to CGAACTAGGTCACCAGGCCAGTGAAGAGGTTGGA belongs 4.08.
Same read-out and setting: under CGAACTAGGTCACCAAGACAGTGAAGAGGTTGGA stands 3.75.

A further assay has as its system LXRa:RXRa (NR concentration 270 nM, RXRa partner concentration 90 nM). The assay is described as above. The procedure, abridged: as §1
Sequence CGAACTAGGTAACCAGGACAGTGAAGAGGTTGGA came in with a PBM binding z-score of -0.368.
For CGAACTAGGTCAAAGGACAGTTAAAGGCGACGTA, the PBM binding z-score stood at 2.69.
On the same count and under the same terms, under CGAACTAGGTCAAAGGACAGTGCAAGGCGACGTA stands 2.5.
On the same count and under the same terms, under CGAACTAGGTTACCAGGACAGTGAAGAGGTTGGA stands -0.0635; under CGAACTAGGTCACCAGGAGAGTGAAGAGGTTGGA, 2.33; under ATATGTAGGTTAGGGTCATCCAGAAAGTAGGGAA, 4.21.
In turn, CGAACTAGGTCACCCGGACAGTGAAGAGGTTGGA came in with a PBM binding z-score of 2.15.
Same read-out and setting: under ATATGTAGGTTTGGGTCATTCAGAAAGTAGGGAA stands 1.71.
On the same count and under the same terms, to CGAACTAGGTCAAAGGACAGGGAAAGGCGACGTA belongs 2.31.
On the same count and under the same terms, under CGAACTAGGTCACAGGACAGTGAAAGGCGACGTA stands 2.67; under CGAAATAGGTCACCAGGACAGTGAAGAGGTTGGA, 4.08.
Turning to CGAACTAGGTCGAAGGACAGTGAAAGGCGACGTA, the PBM binding z-score was -0.21.
CGAACTAGTTCAAAGGACAGTGAAAGGCGACGTA showed a PBM binding z-score of -0.0127.
Same read-out and setting: to ATATGTAGGTTATGGTCATTCAGAAAGTAGGGAA belongs 1.36.
Same read-out and setting: under CGAACTAGGTTAAAGGACAGTGAAAGGCGACGTA stands 0.122; under CGAACTAGGTCAAAGGACAGAGAAAGGCGACGTA, 2.87.
Still for that read-out and setting: to CGAACTAGGTCACCAGGACAGTGATGAGGTTGGA belongs 2.37.
The sequence ATATGTAGGTTAGGGTCATGCAGAAAGTAGGGAA returned a PBM binding z-score of 4.14.
On the same count and under the same terms, to CGAACTAGGTCAAAGGACAGTGACAGGCGACGTA belongs 2.82.
Still for that read-out and setting: under CGTACTAGGTCAAAGGACAGTGAAAGGCGACGTA stands 2.77; under ATACGTAGGTTAGGGTCATTCAGAAAGTAGGGAA, 3.99; under ATATGTAGGTTAGGGTCATTAAGAAAGTAGGGAA, 3.41.
Regarding CGAACTAGGTGACCAGGACAGTGAAGAGGTTGGA, the PBM binding z-score is -0.436.
In turn, CGAACTAGGTCATAGGACAGTGAAAGGCGACGTA registered a PBM binding z-score of 2.47.
Still for that read-out and setting: to CGAGCTAGGTCAAAGGACAGTGAAAGGCGACGTA belongs 2.67; to ATATGTAGGTGAGGGTCATTCAGAAAGTAGGGAA, 2.59; to ATAGGTAGGTTAGGGTCATTCAGAAAGTAGGGAA, 4.39.
The sequence AGATGTAGGTTAGGGTCATTCAGAAAGTAGGGAA had a PBM binding z-score of 3.88.
AAATGTAGGTTAGGGTCATTCAGAAAGTAGGGAA: the PBM binding z-score is 4.2.
Still for that read-out and setting: under CGAACTAGGTCAAAGGAAAGTGAAAGGCGACGTA stands 1.88.
For CGAACTAGGTCACCAGGACATTGAAGAGGTTGGA, the PBM binding z-score worked out at 2.68.
Same read-out and setting: under CGAACTAGGTCAAAGGACAGTCAAAGGCGACGTA stands 2.73; under CGAAATAGGTCAAAGGACAGTGAAAGGCGACGTA, 4.45; under ATATGAAGGTTAGGGTCATTCAGAAAGTAGGGAA, 4.18.
Still for that read-out and setting: to ATATGTGGGTTAGGGTCATTCAGAAAGTAGGGAA belongs 4.67.
For CGAACTAGGTCAAAGGACAGTAAAAGGCGACGTA, the PBM binding z-score was 2.48.
The same measure, in the same setting: to ATATGTAGGTTAGGGGCATTCAGAAAGTAGGGAA belongs 1.47; to CGAACTAGGTCACCAGGCCAGTGAAGAGGTTGGA, 2.41.
Still for that read-out and setting: to CGAACTAGGTCACCAAGACAGTGAAGAGGTTGGA belongs 1.93.

(Values after the supplement of paper PMC6555819.)
